High-throughput results deposited in PubChem by several laboratories.
Only some compounds are listed: those with a hit (about 4.5% of all), similar ones and a draw of the others.
PfHsp90 yeast 2: growth inhibition of yeast expressing Plasmodium Hsp90; S. cerevisiae expressing PfHsp90, BacTiter-Glo ATP, 48 h; yeast lacking PDR1 and PDR3 efflux regulators; inhibition, % at 9.4 µM; actives 0.32% (n = 310,000); AID 504621;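 active means every replicate shows inhibition above about 80%, whatever the replicate mean, limit read from the data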;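 further: 0% = DMSO neutral controls and 100% = 20 µM radicicol positive controls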
tim10-1 inh: inhibits growth of tim10-1 mutant yeast | S. cerevisiae tim10-1 ts strain growth, BacTiter-Glo, 24 h | inhibition, % at 20 µM | actives 2.2% (n = 330,000);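 active means inhibition of at least 40%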;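 further: mutant grown at 25 °C; 0% = DMSO wells with yeast and 100% = wells holding no yeast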
tim23-1 inh: tim23-1 yeast growth inhibition. S. cerevisiae tim23-1 growth, BacTiter-Glo luminescence, 24 h. inhibition, % at 20 µM. actives 1.3% (n = 330,000). AID 463212;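 active means growth inhibition of the mutant yeast at or above 50%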;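 further: temperature-sensitive mutant grown at 25 °C; plate controls were DMSO-treated mutant yeast for no effect and medium wells lacking yeast for full effect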
NLRP3 yeast inh: NALP3 inhibition in yeast; Yeast reconstituted NLRP3/ASC/caspase-1, beta-gal luminescence, 24 h; inhibition, % at 10 µM; actives 0.39% (n = 330,000); AID 2825;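 active means inhibition of 50% or more; inactive means inhibition below 50%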;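 further: plate controls were induced DMSO wells for no effect and uninduced yeast grown without galactose for full effect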
SKKanGAS inh: SKKanGAS growth inhibition; S. pyogenes SKKanGAS, kanamycin growth, BacTiter-Glo, 6 h; inhibition, % at 7.5 µM; actives 1.3% (n = 300,000); AID 1662;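 active means mean replicate score, as percent of positive control median, at least 50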;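 further: strain carries kanamycin resistance gene driven by streptokinase promoter and grows in 40 µg/ml kanamycin; loss of luminescence reflects streptokinase promoter inhibition or plain growth inhibition; 0% = median of DMSO wells and 100% = positive control at its reference dose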
TIM10 inh: inhibits growth of TIM10 yeast strain | AID 463195 | inhibition, % at 10 µM | actives 1.4% (n = 330,000) | S. cerevisiae TIM10 strain growth, BacTiter-Glo luminescence, 24 h;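 active means inhibition of 40% or more at the single tested concentration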;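 further: wild-type TIM10 isogenic control strain grown at permissive 25 °C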
tim10-1 confirm: confirmation of tim10-1 mutant yeast growth inhibitors | inhibition, % at 20 µM | AID 463213 | shares compounds with tim10-1 inh | S. cerevisiae tim10-1 ts strain growth, BacTiter-Glo, 24 h | actives 56% (n = 7,400);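 active means inhibition of yeast growth at or above a set limit in either of two repeat tests at 20 µM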;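 further: tim10-1 mutant grown at permissive 25 °C to find synthetic lethal compounds; 0% = DMSO yeast wells and 100% = medium wells without yeast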
TIM10 conf: TIM10 yeast growth inhibition, confirmed; shares compounds with TIM10 inh; S. cerevisiae tim10 strain growth, BacTiter-Glo luminescence, 24 h; inhibition, % at 10 µM; actives 63% (n = 4,600);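 active means inhibition of yeast growth at or above a set limit in either of two replicates at 10 µM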;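 further: this counterscreen used the strain with wild-type TIM10; 0% = yeast with DMSO and 100% = medium wells lacking yeast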
Starred values were filed as active, the others as inactive; x = no result shown.

SMILES	PfHsp90 yeast 2	tim10-1 inh	tim23-1 inh	NLRP3 yeast inh	SKKanGAS inh	TIM10 inh	tim10-1 confirm	TIM10 conf
CCCN(CCC)CCCNC(=O)c1cc2cc3ccc(Cl)cc3nc2o1	-12	58*	43	7	-1	60*	39*	41*
O=C(/C=C/c1ccc(-c2ccccc2[N+](=O)[O-])o1)c1ccco1	-26	55*	36	17	-20	48*	44*	46*
CNc1cc(CSC)nc(SCc2ccc(Cl)cc2Cl)n1	-15	49*	48	41	20	44*	41*	37*
CCCN(CCC)C(=S)NC(=O)c1ccc(-c2ccccc2)cc1	-25	42*	32	38	38	44*	16	42*
COc1ccc(/C=C/C(=O)NC(=S)NCc2ccccc2)cc1OC	3	33	31	13	-1	29	x	x
COC(=O)C(=C/C(C)=C/c1cccnc1)C(=O)OC	35	50*	42	42	-9	50*	41*	46*
NC(=O)C1CCN(CC(=O)Nc2ccc3c(c2)OCCO3)CC1	1	5	7	1	x	8	x	x
Cc1cccc2c1[nH]c1nc(N/N=C\c3ccco3)nnc12	x	24	7	10	-1	18	x	x
O=[N+]([O-])c1ccc(Cl)cc1C=NNc1ccccn1	3	x	x	x	x	x	x	x
Cc1ccc(-n2cccc2C(=S)N=P(N(C)C)(N(C)C)N(C)C)cc1	4	41*	26	42	7	46*	26	14
CC1=NN(C(N)=S)C(=O)C1N=Nc1ccc(C)cc1C (centres undefined)	x	4	-8	34	4	9	x	x
O=C(O)c1ccccc1N(c1ccccc1)c1ccccc1	x	18	14	-6	-7	23	x	x
CC(=O)Nc1ccc(Nc2nc(-c3sc(C)nc3C)cs2)cc1	1	3	11	16	-4	5	x	x
NC(=O)/C=C/C(=O)Nc1ccc(Cl)cc1	24	61*	34	14	-15	55*	61*	56*
COc1ccccc1N1CCN(C(=O)c2sc3nc(-c4ccc(F)cc4)cn3c2C)CC1	-38	66*	43	23	41	40	58*	51*
CC1CCCCN1S(=O)(=O)c1ccc(NC(=O)c2ccco2)cc1 (centres undefined)	x	53*	25	10	-1	42*	36*	17
NC(=O)c1cc([N+](=O)[O-])ccc1NCc1ccc(N)cc1	11	57*	30	14	x	54*	48*	65*
Oc1ccc(Br)cc1-c1cc(-c2ccccc2)n[nH]1	-4	47*	15	17	80*	58*	22	-2
Cc1ccc(C)c(-n2c(C)cc(/C=N/NC(=O)c3c(C)nc4cc(C)ccn34)c2C)c1	x	53*	39	-3	14	42*	32	27
O=C(NC(=S)Nc1ccccc1N1CCCCC1)c1cccs1	-47	43*	41	-34	-15	52*	34*	61*
CCC1CCCCN1C(=O)CSc1n[nH]c(N)n1 (centres undefined)	x	-17	0	7	x	-1	x	x
CCCCCC(=O)NC(=S)Nc1ccccc1C(=O)OC	5	40*	45	7	-2	43*	24	34*
Cc1ccsc1C1Nc2ccccc2-c2nc3ccccc3n21 (centres undefined)	5	51*	50	20	0	54*	39*	-16
CCCc1cc(N2CCCC2)n2nc(C)c(-c3ccccc3)c2n1	x	47*	46	28	6	51*	23	19
CC(=O)N1N=C(c2ccccc2)OC1c1ccc([N+](=O)[O-])s1 (centres undefined)	127*	47*	47	19	-8	51*	69*	32*
SMILES	PfHsp90 yeast 2	tim10-1 inh	tim23-1 inh	NLRP3 yeast inh	SKKanGAS inh	TIM10 inh	tim10-1 confirm	TIM10 conf
CCCc1[nH]nc2c1C(c1ccsc1)C(C#N)=C(N)O2 (centres undefined)	-31	47*	40	25	1	46*	26	16
O=C(COC(=O)c1ccc([N+](=O)[O-])s1)NC(=O)NCc1ccccc1	2	70*	-50	21	9	70*	52*	71*
O=C(/C=C/c1ccccc1)Nc1ncn[nH]1	23	49*	41	21	-8	53*	56*	48*
O=C(Nc1ccc2nsnc2c1)c1cccs1	9	16	19	-10	-3	18	x	x
Cc1cccc(NC(=S)NNC(=O)c2csc3c2CCCC3)c1	6	45*	20	33	33	43*	45*	16
CCc1cc2cc(C)cc(C)c2nc1SCC(=O)N1CCN(C(=O)c2ccco2)CC1	-3	3	20	20	x	-8	x	x
COc1cccc(C(=O)NC2CCCc3c2cnn3-c2ccc(C)c(C)c2)c1OC (centres undefined)	-5	31	28	17	-2	2	x	x
Cc1ccc(NS(=O)(=O)c2cccc(C(=O)NCCCN3CCCC3=O)c2)cc1	x	3	11	5	-6	-4	x	x
O=c1c(Cl)c(O)c2cccc3c4ccccc4n1c23	1	16	20	5	14	9	x	x
c1cc(C2CCCCC2)ccc1Oc1nc(N2CCOCC2)nc(N2CCOCC2)n1	-72	44*	10	-15	18	52*	5	33*
CC1CCC2C(C1)c1sc(=O)[nH]c1SC2(C)C (centres undefined)	-187	51*	24	-23	-2	41*	41*	41*
O=C(/C=C/c1cccc([N+](=O)[O-])c1)n1cnc2ccccc21	14	46*	47	49	-1	45*	43*	39*
COCCn1c(SCC(=O)NC(=O)NCc2ccccc2)nc2ccccc2c1=O	-1	17	2	-5	x	18	x	x
CN(CC(=O)Nc1ccc(F)cc1)C(=O)COC(=O)CSc1ccc(F)cc1	-13	5	8	11	-9	1	x	x
O=C(NC1CCCCC1)c1cc2ccccc2cc1O	10	13	23	8	14	-14	x	x
COc1ccc(/C=N/NC(=O)c2ccoc2C)cc1COc1c(C)cccc1C	0	41*	39	4	19	42*	30*	14
